From PubChem BioAssay
KCNQ2 inh: rat KCNQ2 potassium channel inhibitors, primary screen, cell-based, CHO-K1, FluxOR thallium flux, B-score. Potassium voltage-gated channel subfamily KQT member 2 (Rattus norvegicus), O88943. 20 min; stronger effect = lower value. B-score at 10 µM. 310,000 tested, 1.1% active. AID 2156, 2009;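 active means fluorescence ratio B-score at most minus 3 library SDs, with starting brightness B-score within 2 library SDs, cut at about -5.5 in these data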
Target sequence (O88943 whole entry, looked up): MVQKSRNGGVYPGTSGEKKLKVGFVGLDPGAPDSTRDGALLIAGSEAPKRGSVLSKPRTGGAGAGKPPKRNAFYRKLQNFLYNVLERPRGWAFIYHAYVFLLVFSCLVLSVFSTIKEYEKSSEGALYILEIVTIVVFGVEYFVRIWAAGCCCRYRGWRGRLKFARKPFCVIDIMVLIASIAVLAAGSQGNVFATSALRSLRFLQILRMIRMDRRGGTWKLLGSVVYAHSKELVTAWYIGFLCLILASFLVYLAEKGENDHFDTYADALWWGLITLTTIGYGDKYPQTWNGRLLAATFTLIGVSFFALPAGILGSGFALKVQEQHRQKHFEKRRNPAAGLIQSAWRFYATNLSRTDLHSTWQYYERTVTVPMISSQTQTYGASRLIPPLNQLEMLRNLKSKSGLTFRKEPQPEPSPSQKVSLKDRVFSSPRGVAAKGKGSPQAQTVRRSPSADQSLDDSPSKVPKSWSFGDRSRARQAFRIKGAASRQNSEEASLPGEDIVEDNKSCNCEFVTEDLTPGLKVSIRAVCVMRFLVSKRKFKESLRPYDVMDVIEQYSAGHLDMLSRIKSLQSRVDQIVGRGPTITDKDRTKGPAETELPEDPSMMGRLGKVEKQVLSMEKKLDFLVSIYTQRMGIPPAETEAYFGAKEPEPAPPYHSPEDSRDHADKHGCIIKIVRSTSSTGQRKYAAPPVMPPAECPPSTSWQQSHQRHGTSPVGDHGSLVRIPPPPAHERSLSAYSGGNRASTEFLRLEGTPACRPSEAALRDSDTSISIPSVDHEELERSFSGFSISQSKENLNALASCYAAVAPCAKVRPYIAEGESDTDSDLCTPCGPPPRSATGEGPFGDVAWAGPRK
KCNQ2 enhance: potentiators of rat KCNQ2 potassium channel; Potassium voltage-gated channel subfamily KQT member 2 (Rattus norvegicus), O88943; CHO-K1 KCNQ2, FluxOR thallium flux fluorescence; stronger effect = higher value; B-score at 10 µM; 310,000 tested, 0.54% active;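 active means fluorescence ratio B-score at least 3 SD of library B-scores, with initial fluorescence B-score within 3 of them, cut at about 5.3 in these data; same plate scores as AID 2156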;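 further: B-score of peak minus minimum over baseline fluorescence ratio after K+ and Tl+ stimulus; positive B-score means potentiation of KCNQ2 with more thallium influx and brighter signal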
Kir21 confirm: mouse Kir2.1 channel blockers, retest, confirmation, cell-based, FluxOR thallium flux, duplicate; shares compounds with KCNQ2 enhance; Kir2.1-expressing cells, FluxOR thallium flux fluorescence; stronger effect = lower value; Tl flux remaining, % of negative control (stronger effect = lower value), % at 10 µM; 2,300 tested, 41% active; AID 2032, 2009;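 active means Primary-screen hit whose thallium flux fell at least 3 control SD below untreated wells in both duplicates, with normal baseline fluorescence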
HEK293 ctr: parental HEK293 activity in Kir2.1 inhibitor counter-screen. AID 2105. parental HEK293 cells, FluxOR thallium flux fluorescence; 0% = unstimulated blank wells. FluxOR signal as % of negative control (100 = no effect), % at 10 µM. 2,300 tested, 19% active. shares compounds with KCNQ2 enhance;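 active means dye signal at least 3 control SD above or below untreated wells in both duplicates, raw fluorescence within 3, either direction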;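 further: percent is based on the flux ratio of peak minus minimum fluorescence over baseline F0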
CHO-K1 ctr: nonspecific thallium flux increase in parental CHO-K1, confirmation, counter-screen for KCNQ2 potentiator project, cell-based, FluxOR thallium flux, duplicate. AID 2282, 2010. activity increase over 3SD of controls, % at 10 µM. 1,200 tested, 43% active. parental CHO-K1 cells, FluxOR thallium flux fluorescence; zero = vehicle mean+3SD, 100% = vehicle-minus-blank window. shares compounds with KCNQ2 enhance;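 active means signal rise of at least 3 SD above the untreated control mean, in both duplicate wells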;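 further: counter screen of KCNQ2 potentiator hits so any rise reflects channel-independent effects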
KCNQ1 pot spec: human KCNQ1 channel potentiation off-target, confirmation, selectivity assay for KCNQ2 potentiator project, cell-based, CHO, FluxOR thallium flux. activation over 3SD threshold, % at 10 µM. 1,200 tested, 28% active. CHO KCNQ1 stable, FluxOR thallium flux fluorescence; beyond 3SD, as % of vehicle-control signal. AID 2283, 2010. shares compounds with KCNQ2 enhance;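 active means fluorescence ratio rise of at least 3 SD of vehicle wells above their mean, in both replicate wells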
KCNQ2 pot confirm: rat KCNQ2 channel potentiators, confirmation, cell-based, CHO, FluxOR thallium flux, duplicate. CHO-KCNQ2 cells, FluxOR thallium flux fluorescence. 1,200 tested, 68% active. AID 2287, 2010. potentiation, less the hit threshold, % at 10 µM. shares compounds with KCNQ2 enhance;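 active means fluorescence ratio rising 3 SD or more over the vehicle control mean in both replicates, plus primary screen hit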;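 further: peak minus minimum thallium fluorescence divided by baseline after K/Tl stimulus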
Kir21 spec: mouse Kir2.1 channel activation off-target, confirmation, selectivity assay for KCNQ2 potentiator project, cell-based, HEK293, FluxOR thallium flux; 1,200 tested, 2% active; activity over 3SD threshold, % at 10 µM; shares compounds with KCNQ2 enhance; HEK293 Kir2.1, FluxOR thallium flux fluorescence; AID 2345, 2010;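 active means fluorescence ratio rise of at least 3 SD above the vehicle-control mean, seen in both replicates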
KCNQ2 W236L pot: potentiators of retigabine-insensitive KCNQ2 W236L, mechanism study for KCNQ2 potentiator project, cell-based, rat KCNQ2 W236L, CHO, automated patch clamp | current increase over 3SD of negative controls (%), stronger effect = higher value, % at 25 µM | automated patch clamp current | 940 tested, 10% active | shares compounds with KCNQ2 enhance | AID 2558, 2010;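 active means current increase at least 3 SD of the untreated controls above them in both duplicate recordings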
A number is an active result; i = inactive; nt = no result given. Rows were chosen to be rich in hits. Some 1.6% of all compounds tested hit in one or more screens of this group.

SMILES	KCNQ2 inh	KCNQ2 enhance	Kir21 confirm	HEK293 ctr	CHO-K1 ctr	KCNQ1 pot spec	KCNQ2 pot confirm	Kir21 spec	others
O=c1c(-c2cccc([N+](=O)[O-])c2)[n+]([O-])c2ccccc2n1O	i	i	nt	nt	nt	nt	nt	nt
C/C(=N\NC(=O)c1cccc(S(=O)(=O)N2CCCC2)c1)c1ccc(OCC(=O)N(C)C)cc1	i	i	nt	nt	nt	nt	nt	nt
CC[C@@H]1CC=C[C@H]2[C@H]1C(=O)N(Cc1ccccc1)[C@H]2c1cc(C)ccc1F	i	nt	nt	nt	nt	nt	nt	nt
CC(C)c1nc(SCC(=O)N2CCCCCC2)c2c(=O)n(C)c(=O)n(C)c2n1	i	17	i	i	6.8	i	53.5	i	KCNQ2 W236L pot=i
COc1cc(C(=O)NNc2nc3cc4c(cc3s2)OCO4)cc(OC)c1OC	i	12	i	i	i	i	i	i
O=C(O)c1ccccc1C(=O)N(Cc1ccccc1)Cc1ccccc1	i	nt	nt	nt	nt	nt	nt	nt
O=S(=O)(/N=C/c1c(O)ccc2ccccc12)c1cccs1	i	5.8	i	i	i	i	i	i
CC1CN(Cc2ccccc2)c2ccccc2NC1=S (configuration not stated)	i	nt	nt	nt	nt	nt	nt	nt
COc1ccc(-n2c(=O)[nH]c3cc(C(=O)NCCc4ccccc4)ccc3c2=O)cc1OC	i	i	nt	nt	nt	nt	nt	nt
S=c1[nH]c2ccc(Cl)cc2[nH]1	i	i	nt	nt	nt	nt	nt	nt
COc1ccc(OC)c2sc(N(CCCN(C)C)C(=O)CCS(=O)(=O)c3ccccc3)nc12	i	9.9	nt	nt	i	68	i	i
Cc1ccc(NC(=O)CCS(=O)(=O)c2cc3[nH]c(=O)c(=O)[nH]c3cc2C)cc1	i	nt	nt	nt	nt	nt	nt	nt
c1ccc(OCCOCCN2CCc3ccccc3C2)cc1	i	i	nt	nt	nt	nt	nt	nt
CCCc1cc(=O)[nH]c(SCC(=O)c2cc(C)n(CC(F)(F)F)c2C)n1	i	6.41	i	i	i	74.1	i	i
O=C(Cc1cccc(C(F)(F)F)c1)Nc1ccccc1	i	9	i	i	35	59	13	i	KCNQ2 W236L pot=i
CC(NCCS(=O)(=O)c1ccc(Cl)cc1)c1cccc(Cl)c1 (configuration not stated)	i	i	33.5%	i	nt	nt	nt	nt
Cc1ccc(-n2cccc2C(=O)NS(=O)(=O)c2ccc(C)cc2)cc1	i	i	nt	nt	nt	nt	nt	nt
O=C(COC(=O)c1cc(S(=O)(=O)NCc2ccccc2)ccc1O)c1cc2ccccc2o1	i	nt	nt	nt	nt	nt	nt	nt
Cc1ccc(SCC(=O)Nc2nnc(-c3ccco3)o2)cc1	i	5.6	nt	nt	i	i	i	i
CS(=O)(=O)N(Cc1ccccc1)c1ccc(C(=O)Nc2ccc(C(N)=O)cc2)cc1	i	nt	i	i	nt	nt	nt	nt
O=C(Cc1ccc(Cl)cc1)Nc1ccc(Br)cc1	i	i	nt	nt	nt	nt	nt	nt
COc1ccccc1CN(C(=O)CNC(=O)c1ccco1)C(C(=O)NCC1CCCO1)c1ccccc1 (configuration not stated)	i	i	nt	nt	nt	nt	nt	nt
Nc1nnc(SCC(=O)c2ccc3c(c2)NC(=O)CO3)s1	i	i	nt	nt	nt	nt	nt	nt
O=Cc1cnc(N2CCOCC2)nc1	i	nt	nt	nt	nt	nt	nt	nt
O=C1CN(C(=O)CCCc2c[nH]c3ccccc23)c2ccccc2N1	i	nt	50%	i	nt	nt	nt	nt
O=C(OCc1ccc(Cl)c(Cl)c1)c1ccc[nH]1	i	nt	nt	nt	nt	nt	nt	nt
